Some test systems named below: T-47D breast; BT-549 breast; MDA-MB-435 melanoma; SW-620 colon; MCF7 breast; HCT-116 colon; HCC-2998 colon; KM12 colon.
What all share (assay): NCI-60 one-dose screen, 48 h (100 = growth as untreated, 0 = no growth, -100 = all killed)
What all share (conditions): 10 µM unless noted

This is part of a sample that, as a whole, favours compounds with a hit. Of some 83,000 tested, about 20% had one in any assay.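 Interpretation: 100, growth as untreated; towards 0, rising growth inhibition; 0, no net growth; 0 to -100, cell death. Compounds scoring below 10 were considered active.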 Unmarked numbers belong to inactive results. Active and inactive are the calls of the source.

Regarding `COc1ccccc1N1CCN(CCn2c(=O)c3c(c4ccccc4n3C)n(C)c2=O)CC1`, the growth was 64.4% in the assay on T-47D breast; 99.3% in the assay on BT-549 breast; 106% in the assay on MDA-MB-435 melanoma; 98.9% in the assay on SW-620 colon; 93.2% with MCF7 breast; 98.4% in the assay with HCT-116 colon. In addition, the growth in the assay on HCC-2998 colon was 104%; in the assay with KM12 colon, 103%.

Regarding `O=c1c2cccc3c(NC4CCCCC4)ccc(c32)c2nc3ccccc3n12`, the growth was 32.5% with T-47D breast; 94.1% in the assay on BT-549 breast; 103% in the assay with MDA-MB-435 melanoma; 80.1% in the assay with SW-620 colon; 13.5% in the assay with MCF7 breast; 85.3% in the assay on HCT-116 colon. The growth in the assay with HCC-2998 colon is 51.7%; with KM12 colon, 81.1%.

Consider `C=C1CCC2C3(C)COC(c4ccc(SC)cc4)OC3CCC2(C)C1C/C=C1/C(=O)OCC1O` (configuration not stated), for which the growth is 23.6% in the assay on T-47D breast; 64.6% with BT-549 breast; 61.3% in the assay with MDA-MB-435 melanoma; 10.6% with SW-620 colon; 27.7% with MCF7 breast; 11.2% in the assay on HCT-116 colon. The growth in the assay on HCC-2998 colon is 90.5%; in the assay on KM12 colon it was 44.3%.

In the case of `CCCCN(CC)CCCCCCCCCCN1CCCc2cc(OC)ccc21`, the growth with T-47D breast is 93.6%; in the assay on BT-549 breast it was 89.3%; in the assay with MDA-MB-435 melanoma, 14.5%; in the assay with SW-620 colon it was 22.7%; in the assay on MCF7 breast it was 99%; with HCT-116 colon it was 69.7%. The growth with HCC-2998 colon was -26% (active); in the assay with KM12 colon it was -1.91% (active).

Turning to `CC1=CC(=O)CC(C)(C)[C@@]1(O)/C=C/[C@@H](C)O`, the growth with T-47D breast was 91.7%; with BT-549 breast, 105%; in the assay on MDA-MB-435 melanoma, 102%; in the assay with SW-620 colon, 105%; in the assay with MCF7 breast it was 84.6%; in the assay with HCT-116 colon, 101%. Also, the growth in the assay on HCC-2998 colon is 94.7%; in the assay with KM12 colon it was 102%.

As to `COc1ccc(CCN2CC=Cn3c2nc2ccccc2c3=O)cc1`, the growth in the assay with T-47D breast is 75%; with BT-549 breast it was 17.2%; in the assay on MDA-MB-435 melanoma it was -4.94% (active); in the assay with SW-620 colon it was 25.9%; with MCF7 breast it was 18.9%; with HCT-116 colon, 10.2%. Besides, the growth was 5.15% (active) in the assay with HCC-2998 colon and 4.27% (active) in the assay on KM12 colon.

Consider `Brc1cccc(-c2cc(-c3ccc4c(c3)OCCO4)[nH]n2)c1`, for which the growth with T-47D breast is 29% [25 µM]; in the assay on BT-549 breast it was 41.7% [25 µM]; in the assay on MDA-MB-435 melanoma it was -40.2% [25 µM] (active); with SW-620 colon, 28.7% [25 µM]; in the assay on MCF7 breast, 10.6% [25 µM]; in the assay with HCT-116 colon it was 21% [25 µM]. For the same molecule, the growth in the assay on HCC-2998 colon was 44.6% [25 µM]; in the assay on KM12 colon, 22.9% [25 µM].

Turning to `Cc1cc(=O)oc2cc(Oc3nc(-c4cccs4)cn4c(-c5cccs5)cnc34)ccc12`, the growth in the assay with T-47D breast was 54.7%; in the assay on BT-549 breast it was 25%; in the assay with MDA-MB-435 melanoma, 61.3%; in the assay with SW-620 colon it was 56.7%; in the assay with MCF7 breast it was 59.9%; in the assay with HCT-116 colon, 58.7%. For the same molecule, the growth is 78.1% in the assay with HCC-2998 colon and 59.6% in the assay with KM12 colon.

As to `O=C1Nc2ccccc2C12CC(c1ccc(Cl)cc1)=NN2` (configuration not stated), the growth was 91.1% with T-47D breast; 98.5% with BT-549 breast; 98.8% in the assay on MDA-MB-435 melanoma; 106% in the assay with SW-620 colon; 91.4% in the assay on MCF7 breast; 95.3% in the assay on HCT-116 colon. The growth in the assay with HCC-2998 colon is 108%; in the assay with KM12 colon, 110%.

Consider `C=C1CCC2C3(C)COC(c4ccc(OC)cc4Br)OC3CCC2(C)C1/C=C/C1=CCOC1=O` (configuration not stated), for which the growth in the assay on T-47D breast was 41.3%; with BT-549 breast, 73.8%; in the assay on MDA-MB-435 melanoma, 93.7%; with SW-620 colon, 84%; in the assay on MCF7 breast it was 60.7%; in the assay on HCT-116 colon, 53.9%. Besides, the growth with HCC-2998 colon was 57.9%; with KM12 colon, 83.4%.

As to `COc1cc(OC)c(/C=C/S(=O)(=O)Cc2ccc(OC)c(N)n2)c(OC)c1`, the growth was 44.8% in the assay on T-47D breast; 8.17% (active) in the assay with BT-549 breast; 2.24% (active) in the assay with MDA-MB-435 melanoma; 25.5% with SW-620 colon; 12.9% with MCF7 breast; 2.03% (active) in the assay with HCT-116 colon. In addition, the values for the growth with HCC-2998 colon and in the assay on KM12 colon were 18.8% and 12.9%, respectively.

Take `CC1CN(Cc2ccco2)C(=S)N(c2ccccc2)C1=O` (configuration not stated): the growth was 83.1% in the assay with T-47D breast; 94.6% in the assay on BT-549 breast; 100% in the assay on MDA-MB-435 melanoma; 102% in the assay with SW-620 colon; 102% in the assay on MCF7 breast; 88.9% with HCT-116 colon. Also, the growth with HCC-2998 colon was 113%; in the assay on KM12 colon it was 99.9%.

Turning to `CC/C=C\C[C@H](F)C/C=C1/C(=O)C=C[C@@H]1C/C=C\CCCC(=O)OC`, the growth with T-47D breast was 4.66% (active); with BT-549 breast, -2.64% (active); in the assay with MDA-MB-435 melanoma it was 0.0777% (active); in the assay on SW-620 colon it was 14.3%; in the assay on MCF7 breast, 11.6%; in the assay with HCT-116 colon, -54.6% (active). Also, the growth was 9.38% (active) in the assay with HCC-2998 colon and -27.7% (active) in the assay with KM12 colon.

As to `CNc1nc(C)c(-c2nc(Nc3cccc(S(N)(=O)=O)c3)ncc2F)s1`, the growth in the assay with T-47D breast is -2.75% (active); in the assay with BT-549 breast, -17.1% (active); with MDA-MB-435 melanoma it was 17.6%; in the assay on SW-620 colon it was 8% (active); in the assay with MCF7 breast, 1.33% (active); in the assay with HCT-116 colon, 5.28% (active). The figures for the growth with HCC-2998 colon and with KM12 colon were 2.96% (active) and 5.25% (active), respectively.

Source of the values: PubChem BioAssay (NCI).
